Here are results for 40 sequences from the supplement of paper PMC6555819.

The test has as its system RARa homodimer (NR concentration 270 nM). Briefly: PBM binding z-score (relative to random genomic background probes); higher = stronger binding; sequences stand for … in GC…GCGATTGACAGCGTAGAATGAAGG
In short, it runs like this:
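Each nuclear receptor dimer, without ligand, was incubated for 1 h on custom Agilent 4×180K protein-binding microarrays. Binding was detected with antibodies against each partner (one per run), and scanned fluorescence was regression-normalized. The binding z-scores are referenced to random human genomic background probes.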
As for CGAACGAGGTCATTGACAGGACAGTGAATAGTAA, the PBM binding z-score was determined as 0.884.

Sequence TCTAGTTGGTCACGGAGGGCACACACGACGGGTA yielded a PBM binding z-score of 0.42.

Sequence AGAATGAGGTCATTAAGATCAGGGAATTGCGGTC showed a PBM binding z-score of 0.745.

For CGCACTAGGTCATCCAGGACAGTGAATACATTGA, the PBM binding z-score was 0.479.

TAGCCTAGGTCATGCGGCCCAGTATAGTGTCGGC had a PBM binding z-score of -0.495.

GATACAGGGTCAGCTACAGGCCAGAGTATGGAAA came in with a PBM binding z-score of 0.244.

In turn, ATCGAAAGGTCGACGCGGTGAGTATACACCGTTT gave a PBM binding z-score of 0.192.

The sequence CCTGCTAGGTCATGGTCAGCGAATCTACAGTATG came in with a PBM binding z-score of -0.334.

GCTGCTAGGTCAACTGATGGTCACCTAAAGCTCG came in with a PBM binding z-score of 0.182.

For CCGACTGGGGCAAGGTCACCATAACGCACAGCCA, the PBM binding z-score was 0.752.

For the sequence TCTCGGAGGACACCAAAGGTCAGAGCTCGACATC, the PBM binding z-score amounted to 1.44.

In turn, AGTCAAAGTGCATCTAGGTAACGTAAGATATGCT had a PBM binding z-score of -0.00454.

Consider CCTACTGGGCCAAAAAGTTCATTGATGCCGATAA, for which the PBM binding z-score was found to be 0.294.

For ATTTGTAGGTTACATCCGGGTCATTCAGGCTATG, the PBM binding z-score came out at 2.72.

Consider CGAACTAGGTCACCCAGGACAGTGAATACATTGA, for which the PBM binding z-score was 1.21.

As to CGTCCGAGGTCATAGGAGGTCAGTGAAGACAGAT, the PBM binding z-score was found to be 2.36.

For CCTAGTTGTTCAGGAGGTCACACACCGGATATGA, the PBM binding z-score turned out to be 2.25.

For the sequence CGAACTACGTCATCCAGGACAGTGAATACATTGA, the PBM binding z-score came out at 0.377.

Turning to AATAAAGGGTCATCGTAGGCCAGAGTACGCACAG, the PBM binding z-score came out at 3.37.

In turn, CGTCAAAGTCCAAGGTAACGTAACAGAAAGCAGC had a PBM binding z-score of 0.428.

The sequence TAGCCTAGGTCATACAGGGGCCAGTATAGAAAGC showed a PBM binding z-score of 0.204.

CGAACAAGGTCATTGACAGGACAGTGAATAGTAA: the PBM binding z-score was 1.42.

ATATGTAGGTTAGCTGGGGTCATTCACACTAGGC gave a PBM binding z-score of 1.89.

CGTCCAAGGACAATGCTAGGTCAGTGAAAGCATT: the PBM binding z-score is -0.127.

With CGAACGAGGTCATGAGTTGATAGCAAATGCCGAT, the PBM binding z-score turned out to be 0.273.

AGAATGAGGTCAAGATCAGGGAAACAGAATACAT: the PBM binding z-score turned out to be 1.39.

On to CGTCCAAGGTTAAGGTCAGTGAAAGAGACTCGAA, for which the PBM binding z-score stood at 0.781.

In the case of CATACAGGGTCGGCTAGGCCAGAGTAGGGACGGC, the PBM binding z-score is -0.15.

CCTACTGGGCCAAAGAGGTCATTGATGCCGATAA gave a PBM binding z-score of 0.256.

Sequence ATATGTAGGTTAGGGTCAGTCAGAAAGTAGGGAA came in with a PBM binding z-score of 2.63.

The sequence AGTCAAAGTTTATCTAGGTAACGTAAGATATGCT returned a PBM binding z-score of 0.429.

With TAGCCTAGGTCATGCGGGACAGTATAGTGTCGGC, the PBM binding z-score is -0.0247.

ACTTAAGGGTCAACGAGGTTATAGCACGCGTATA returned a PBM binding z-score of 2.01.

Regarding TAGCCTAGTTCATTCAGGGGCCAGTATAGAAAGC, the PBM binding z-score is -0.411.

CGAACAAGGTCATCCAGGACAGTGAATACATTGA had a PBM binding z-score of 2.04.

With CGTCCGAGGTCAAGGTCAGTGAAAGAGACTCGAA, the PBM binding z-score came out at 1.57.

As for TAGCCGAGGTCATTCAGGGGCCAGTATAGAAAGC, the PBM binding z-score came to 0.64.

In turn, CCTACTCGGCCAAAAAGGTCATTGATGCCGATAA showed a PBM binding z-score of 1.71.

The sequence CCTTACGGGTCCCTCCAGGTTATAGCATCGGAGT had a PBM binding z-score of -0.487.

The sequence AACGAAAGGTCGAAGGTGAGTATACCCACCCGAA came in with a PBM binding z-score of 0.698.
